Bioassay records as filed in PubChem BioAssay.
Sampled rows, rich in hits. Any-hit rate of the full collection: about 19%.
DT40 TDP1 CPT – qHTS for Inhibitors of human tyrosyl-DNA phosphodiesterase 1 (TDP1): qHTS in cells in presence of CPT. chicken DT40 Tdp1-/-;hTDP1 cells + 20 nM CPT, ATP luminescence, 48 h. Potency, µM (series often up to 46.2 µM), inactives show at the highest dose activity change, negative = growth inhibition, hits mostly inhibitors. actives 12% (n = 420,000). AID 686979, 2013; note: potency is the fitted concentration of half-maximal effect; nearly all actives have a fitted effect of over 55% in size
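Chicken DT40 Tdp1-/- cells complemented with human TDP1, 400 cells/well, exposed to compounds plus 20 nM camptothecin for at least 48 h at 37 C; viability read as ATP content by CellTiter-Glo luminescence.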
HT1080-NT tox – qHTS for induction of synthetic lethality in tumor cells producing 2HG: qHTS for the HT-1080-NT fibrosarcoma cell line; HT-1080-NT fibrosarcoma viability, CellTiter-Glo ATP luminescence, 48 h; Potency, µM (series often up to 46.1 µM), for the others: at the highest dose activity, negative = less viability, usual class: cytotoxic; actives 1.6% (n = 360,000);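 note: NT is the 2HG producing partner of a matched IDH1 knockdown line; potency is the fitted concentration of half-maximal effect; 0% = DMSO-treated cells and -100% = media-only wells without cells; nearly all actives have a fitted effect of over 55% in size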
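Viability of the 2HG-overproducing fibrosarcoma line after 48 hours of compound exposure at 37 degrees C was determined by luminescence with CellTiter-Glo, and concentration-effect curves were then fitted and categorized.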
uPA generation – qHTS for Inhibitors of Cell Surface uPA Generation | Potency, µM (top dose mostly 38.3 µM), without a hit: top-dose activity change, negative = inhibition, actives largely listed as inhibitors | actives 0.31% (n = 330,000) | AID 540303, 2011 | cell surface uPA generation assay, qHTS; active = well fitted inhibition curve with a large enough effect; inconclusive = small, poorly fitted or top-dose-only effect; inactive = no such curve, though single readings can be large or run the other way; tested in mouse RAW 264.7 cells; note: potency is the fitted concentration of half-maximal effect; nearly all actives have a fitted effect of over 55% in size
IL1B secr inh – qHTS for Inhibitors of Inflammasome Signaling: IL-1-beta AlphaLISA Primary Screen | actives 4.7% (n = 360,000) | activity change, % at 57.5 µM | THP-1 LPS/ATP IL-1B secretion, AlphaLISA, 16 h; active compounds read low; in the data active = activity change below about -50%; inconclusive = mostly about -30% to -49%
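THP-1 cells pretreated 1 hr with compounds (up to 57.5 uM final), then stimulated with LPS (250 ng/mL final) plus ATP (1.25 mM final); secreted IL-1B measured by AlphaLISA after 16 hr, decreased signal indicating inhibition.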
DT40 TDP1 no CPT – qHTS for Inhibitors of human tyrosyl-DNA phosphodiesterase 1 (TDP1): qHTS in cells in absence of CPT; AID 686978, 2013; DT40 Tdp1-/- hTDP1 cells, no CPT, ATP luminescence, 48 h; Potency, µM (doses to about 46.2 µM), for inactives: at the top dose activity change, negative = growth inhibition, actives largely listed as inhibitors; actives 15% (n = 420,000); note: potency is the fitted concentration of half-maximal effect; nearly all actives have a fitted effect of over 55% in size
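Seeded 400 DT40-hTDP1 cells/well (vehicle DMSO, no 20 nM CPT); pinned compounds; ≥48 hr at 37 °C; CellTiter-Glo luminescence as viability measure.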
HT1080 IDH1KD tx – qHTS for induction of synthetic lethality in tumor cells producing 2HG: qHTS for the HT-1080-IDH1KD cell line; actives 2% (n = 360,000); AID 686971, 2013; HT-1080 IDH1 knockdown viability, ATP luminescence, 48 h; Potency, µM (series often up to 46.1 µM), for the others: at the highest dose activity, negative = toxicity, actives largely listed as cytotoxic;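 note: potency is the fitted concentration of half-maximal effect; 0% = DMSO wells and -100% = cell-free medium wells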
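In this qHTS, HT-1080 cells depleted of IDH1 are exposed for 48 h at 37 °C to compound titrations. Toxicity is scored from CellTiter-Glo luminescence, with DMSO as full viability and medium alone as none.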
* marks the source's active call; other numbers are inactive results; [ ] = remark or other dose. Unless noted, calls come from the whole dose curve; as a rule, active = well fitted curve in the direction sought with a large enough effect; inconclusive = small, poorly fitted or top-dose-only effect, or another doubt; inactive = no such curve, though single readings can be large; an effect the other way counts as inactive or inconclusive. Unless noted, % is set by controls: 0 for no effect and ±100 for the full control effect.

Results for COc1ccccc1/C=N/NC(=O)c1ccc(-c2ccccc2)cc1 ?
DT40 TDP1 CPT: 21µM*; HT1080-NT tox: -27%; uPA generation: inconclusive; IL1B secr inh: 27; DT40 TDP1 no CPT: inconclusive; HT1080 IDH1KD tx: -18%

How did O=C(O)C(=O)Nc1nc(-c2ccc3c(c2)OCCO3)cs1 do in these assays?
DT40 TDP1 CPT: -4%; HT1080-NT tox: -2%; uPA generation: -8%; IL1B secr inh: -10; DT40 TDP1 no CPT: -4%; HT1080 IDH1KD tx: 10%

Results for CC1(C(=O)NCc2ccccc2)CN(S(C)(=O)=O)CC(=O)N1C1CC1 (stereo not drawn) ?
DT40 TDP1 CPT: 12%; HT1080-NT tox: 14%; IL1B secr inh: 8; DT40 TDP1 no CPT: 6%; HT1080 IDH1KD tx: 4%

Results for Cc1nc(C(F)(F)F)ccc1C(=O)N1CCC1(C)C(=O)NS(=O)(=O)c1ccc(C#N)cc1 (stereo not drawn) ?
DT40 TDP1 CPT: -20%; HT1080-NT tox: 19%; IL1B secr inh: 0; DT40 TDP1 no CPT: -3%; HT1080 IDH1KD tx: inconclusive

Results for O=C(/C=C/c1ccco1)Nc1ccccn1 ?
DT40 TDP1 CPT: 3.3µM*; HT1080-NT tox: inconclusive; uPA generation: -9%; IL1B secr inh: 59; DT40 TDP1 no CPT: 3.3µM*; HT1080 IDH1KD tx: inconclusive

What do the screens show for `O=C(Oc1ccc(-c2nnco2)cc1)N(c1ccccc1)c1ccccc1`?
DT40 TDP1 CPT: inconclusive; HT1080-NT tox: -2%; uPA generation: 0%; IL1B secr inh: -79*; DT40 TDP1 no CPT: inconclusive; HT1080 IDH1KD tx: -8%

How did COc1ccc(S(=O)(=O)c2c(O)c3ccc(C(=O)NCc4ccccc4)cc3[nH]c2=O)cc1 do in these assays?
DT40 TDP1 CPT: 18%; DT40 TDP1 no CPT: -5%

What do the screens show for `C#C[C@]1(OC(C)=O)CCC2C3CCC4=CC(=O)CCC4C3CC[C@]21C` (stereo partly drawn)?
DT40 TDP1 CPT: 0.21µM*; DT40 TDP1 no CPT: 16µM*

How did CCOc1cc(-c2sc(Nc3ccccc3)n[n+]2C)ccc1OC do in these assays?
DT40 TDP1 CPT: inconclusive; HT1080-NT tox: -3%; uPA generation: 5%; IL1B secr inh: -5; DT40 TDP1 no CPT: -23%; HT1080 IDH1KD tx: 0%

How did COc1ccc(C(O)(CCC(C)C)C(CN2CCOCC2)c2ccccc2)cc1 (stereo not drawn) do in these assays?
DT40 TDP1 CPT: 23µM*; HT1080-NT tox: -21%; uPA generation: -15%; IL1B secr inh: inconclusive; DT40 TDP1 no CPT: 21µM*; HT1080 IDH1KD tx: -21%

How did O=C(Nc1nc2c(Cl)cccc2s1)c1ccc([N+](=O)[O-])o1 do in these assays?
DT40 TDP1 CPT: 21µM*; HT1080-NT tox: -4%; uPA generation: -11%; IL1B secr inh: -11; DT40 TDP1 no CPT: 16µM*; HT1080 IDH1KD tx: 1%

Results for O=C(CSc1nc2cc(Cl)ccc2s1)c1ccco1 ?
DT40 TDP1 CPT: -6%; HT1080-NT tox: 2%; uPA generation: -7%; IL1B secr inh: 28; DT40 TDP1 no CPT: inconclusive; HT1080 IDH1KD tx: 2%

Results for Cc1ccc(CNc2ncnc3c2nnn3C)cc1 ?
DT40 TDP1 CPT: -6%; DT40 TDP1 no CPT: inconclusive

How did COc1ncc2ncc(=O)n(C)c2n1 do in these assays?
DT40 TDP1 CPT: -4%; DT40 TDP1 no CPT: 1%

Results for COc1ccc(CC(=O)Nc2nc3ccc(F)cc3s2)cc1S(=O)(=O)N1CCOCC1 ?
DT40 TDP1 CPT: inconclusive; HT1080-NT tox: -18%; uPA generation: -2%; IL1B secr inh: -59*; DT40 TDP1 no CPT: inconclusive; HT1080 IDH1KD tx: inconclusive

How did CCCCC[C@@H](C)N1C[C@@H](COCc2ccccc2)Oc2cc(N3CC[C@@H](O)C3)ccc2S1(=O)=O do in these assays?
DT40 TDP1 CPT: inconclusive; HT1080-NT tox: inconclusive; IL1B secr inh: -6; DT40 TDP1 no CPT: 16µM*; HT1080 IDH1KD tx: inconclusive

How did NC(=O)C[n+]1cccc2ccccc21 do in these assays?
DT40 TDP1 CPT: -2%; HT1080-NT tox: -4%; uPA generation: 8%; IL1B secr inh: 5; DT40 TDP1 no CPT: -17%; HT1080 IDH1KD tx: -5%

What do the screens show for `CC(=O)c1sc(=S)n(-c2ccc(Cl)cc2)c1C`?
DT40 TDP1 CPT: 18µM*; HT1080-NT tox: 2%; uPA generation: 9%; IL1B secr inh: 20; DT40 TDP1 no CPT: inconclusive; HT1080 IDH1KD tx: -1%

Results for CCCCN1C(=O)C(O)(CC(=O)c2ccccc2OC)c2ccccc21 (stereo not drawn) ?
DT40 TDP1 CPT: -2%; HT1080-NT tox: 14%; uPA generation: 0%; IL1B secr inh: 19; DT40 TDP1 no CPT: -4%; HT1080 IDH1KD tx: 6%

What do the screens show for `Cc1ccc(NC(=S)Nc2ccc(Cl)c(Cl)c2)c(OC(F)F)c1`?
DT40 TDP1 CPT: 21µM*; HT1080-NT tox: -2%; uPA generation: 1%; IL1B secr inh: inconclusive; DT40 TDP1 no CPT: 18µM*; HT1080 IDH1KD tx: 5%

What do the screens show for `Cc1ccc2c(=O)cc(C(=O)Nc3ccc(S(=O)(=O)N4CCCCCC4)cc3)oc2c1C`?
DT40 TDP1 CPT: inconclusive; DT40 TDP1 no CPT: 15µM*

Results for CCOc1ccc(NC(=O)CCS(=O)(=O)c2cc3c4c(c2)CCN4C(=O)CC3)cc1 ?
DT40 TDP1 CPT: -1%; DT40 TDP1 no CPT: -6%

What do the screens show for `CCN(Cc1ccc2c(c1)OCO2)C(=O)/C=C/c1cccc(Br)c1`?
DT40 TDP1 CPT: -2%; HT1080-NT tox: -13%; uPA generation: 1%; IL1B secr inh: -24; DT40 TDP1 no CPT: inconclusive; HT1080 IDH1KD tx: -14%
